In PubChem BioAssay AID1159580 (chemical genetic matrix, 2015):
Screen size: about 5,500 compounds; about 2,000 (36%) were called active. About 18% were inconclusive and are not listed. Cut-off read from the data, not from the text of the source: active = normalized growth mostly below about 0.91 (no sharp cut-off); inconclusive = no clear call, values can overlap the other calls; inactive = mostly above about 0.92. The list shows a part of the results.

Experiment: chemical genetic growth profiling, strain panel (AID 1159580);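 note: tested at 20 µM; growth read once vehicle control cultures reached saturation at 30 °C; 1 = growth at the plate median or of vehicle wells; lower values mean less growth of the strain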
Conditions: S. cerevisiae deletion strains, growth OD

Measured: normalized growth

NCC1CCCCC1CC(=O)O (centres undefined)
inactive: locus YAL021C, strain ccr4, hits give low values 1.01 | locus YAL026C, strain drs2, hits give low values 1.02 | locus YAL030W, strain snc1, hits give low values 1.03 | locus YBL061C, strain skt5, hits give low values 1.04 | locus YBR009C, strain hhf1, hits give low values 0.988 | locus YBR023C, strain chs3, hits give low values 1.02 | locus YBR171W, strain sec66, hits give low values 1.03 | locus YBR231C, strain swc5, hits give low values 1.01 | locus YBR279W, strain paf1, hits give low values 1.03 | locus YCL011C, strain gbp2, hits give low values 1.02 | locus YCL016C, strain dcc1, hits give low values 1 | locus YCL061C, strain MRC1, hits give low values 1.04 | locus YCL069W, strain vba3, hits give low values 1.02 | locus YCR088W, strain abp1, hits give low values 1.04 | locus YDL005C, strain med2, hits give low values 1.02 | locus YDL040C, strain nat1, hits give low values 1.02 | locus YDR001C, strain nth1, hits give low values 1.02 | locus YDR069C, strain doa4, hits give low values 1.05 | locus YDR137W, strain rgp1, hits give low values 1.03 | locus YDR159W, strain sac3, hits give low values 0.98 | locus YDR195W, strain ref2 0.989 | locus YDR297W, strain sur2, hits give low values 1.05 | locus YDR334W, strain swr1, hits give low values 1.02 | locus YDR335W, strain msn5, hits give low values 1.03 | locus YDR392W, strain spt3, hits give low values 0.95 | locus YEL003W, strain gim4, hits give low values 1.03 | locus YEL037C, strain rad23, hits give low values 1.02 | locus YEL061C, strain CIN8 (second series), hits give low values 1.02 | locus YER015W, strain faa2, hits give low values 1.03 | locus YER016W, strain bim1, hits give low values 1 | locus YER111C, strain swi4, hits give low values 1.01 | locus YER155C, strain BEM2 (second series), hits give low values 1.07 | locus YFR010W, strain ubp6, hits give low values 1.02 | locus YGL167C, strain pmr1, hits give low values 1.03 | locus YGL173C, strain kem1, hits give low values 1.04 | locus YGL227W, strain vid30, hits give low values 1.03 | locus YGL240W, strain doc1, hits give low values 1.04 | locus YGL253W, strain hxk2, hits give low values 1.03 | locus YHR013C, strain ard1, hits give low values 1.02 | locus YHR027C, strain rpn1, hits give low values 1.01 | locus YHR030C, strain SLT2, hits give low values 0.999 | locus YHR079C, strain IRE1, hits give low values 0.997 | locus YHR142W, strain chs7, hits give low values 1.03 | locus YJL092W, strain hpr5, hits give low values 1.03 | locus YJL095W, strain BCK1 (second series), hits give low values 1.02 | locus YJL095W, strain BCK1, hits give low values 0.988 | locus YJL115W, strain asf1, hits give low values 1.03 | locus YJL129C, strain trk1, hits give low values 1.04 | locus YJL154C, strain vps35, hits give low values 1.01 | locus YJL164C, strain tpk1, hits give low values 1.01 | locus YJL166W, strain qcr8, hits give low values 1.05 | locus YJR066W, strain TOR1, hits give low values 0.941 | locus YKL160W, strain elf1, hits give low values 1.04 | locus YKR026C, strain gcn3, hits give low values 1.02 | locus YKR091W, strain srl3, hits give low values 1.02 | locus YLL001W, strain dnm1, hits give low values 1.04 | locus YLL026W, hits give low values 1.01 | locus YLL041C, strain sdh2, hits give low values 1.02 | locus YLR027C, strain aat2, hits give low values 1.04 | locus YLR113W, strain HOG1, hits give low values 0.959 | locus YLR221C, strain rsa3, hits give low values 1 | locus YLR258W, strain gsy2, hits give low values 1.02 | locus YLR262C, strain YPT6 (second series), hits give low values 1.04 | locus YLR320W, strain mms22, hits give low values 1 | locus YLR342W, strain FKS1, hits give low values 1.04 | locus YLR357W, strain rsc2, hits give low values 1.04 | locus YLR370C, strain arc18, hits give low values 1.03 | locus YLR384C, strain iki3, hits give low values 1.02 | locus YML120C, strain ndi1, hits give low values 1.03 | locus YMR058W, strain fet3, hits give low values 1.04 | locus YMR125W, strain sto1, hits give low values 0.985 | locus YMR129W, hits give low values 1.02 | locus YMR205C, strain PFK2, hits give low values 1.04 | locus YMR231W, strain pep5, hits give low values 1.02 | locus YNL071W, strain lat1, hits give low values 1.01 | locus YNL183C, strain NPR1, hits give low values 0.912 | locus YNL209W, strain ssb2, hits give low values 1.03 | locus YNL248C, strain rpa49, hits give low values 1.01 | locus YNL322C, strain KRE1 (second series), hits give low values 1.02 | locus YNR049C, strain mso1, hits give low values 1.02 | locus YOR001W, strain rrp6, hits give low values 1.04 | locus YOR070C, strain gyp1, hits give low values 1.02 | locus YOR080W, strain dia2, hits give low values 1.04 | locus YOR083W, strain WHI5, hits give low values 1.01 | locus YOR106W, strain vam3, hits give low values 1.06 | locus YOR231W, strain MKK1, hits give low values 0.992 | locus YOR265W, strain rbl2, hits give low values 1.03 | locus YOR270C, strain vph1, hits give low values 1.04 | locus YOR290C, strain snf2, hits give low values 1 | locus YPL051W, strain arl3, hits give low values 1.03 | locus YPL078C, strain atp4, hits give low values 1.05 | locus YPL106C, strain sse1, hits give low values 1 | locus YPL240C, strain hsp82, hits give low values 1.02 | locus YPL256C, strain CLN2, hits give low values 0.961
